Values joined by “and” are separate entries in the source; they are usually repeats but may differ in a detail not shown here. Equal values may be shown once. Records with an inconclusive call do not appear. Active and inactive are the calls of the source. How the source made its calls: active means hit-call score of the fitted dose curve at least 0.9, where 1 is the maximum; inconclusive means response in the unintended direction; inactive means score below 0.9.

Test system in the first assay: not listed separately
Briefly: Tanguay_ZF_120hpf_NC_legacy: (Legacy) Oregon State University Tanguay Lab 120 Hour Post-fertilization zebrafish Assay for Notochord and Tail Malformation (AID 2283656). In short, it runs like this:
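Dechorionated Tropical 5D wild-type zebrafish embryos, one per well from 6 hpf, statically exposed to 120 hpf at 28C in 0.64% DMSO final. Notochord distortion scored present/absent by brightfield; dead embryos excluded.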
With `CCCC(=O)OCC`, the compound was called inactive. As to `Cc1ccc(O)cc1`, the call was inactive. In the case of `CNCc1ccc(NC(=O)c2c[nH]c3c2C(=O)CCC3)cc1`, the compound was classed as inactive.

For `NC(=O)NO`, the compound was classed as inactive. Turning to `Clc1nc(Cl)c(Cl)c(Cl)c1Cl`, the call was inactive. `CCCCC(CC)COC(=O)CCCCCCCCC(=O)OCC(CC)CCCC` (stereo unspecified): the call was inactive.

Another assay has as its system Thyroperoxidase (TPO), gene 54314. In words: CCTE_Simmons_AUR_rTPO: CCTE's Amplex UltraRed Assay for Thyroperoxidase (TPO) Inhibition, Simmons Lab (AID 2283662).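 On AC50: potency for loss of signal meaning inhibition of peroxidase activity.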 The method, boiled down:
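Rat thyroid microsomes (5 ug protein) were incubated with test compound (8 concentrations, 5 nM–87.5 uM final, 0.5% DMSO), 25 uM Amplex UltraRed and 300 uM H2O2 in 200 mM phosphate buffer for 30 min at 37C in the dark; fluorescence read at 544/590 nm.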
Take `C[C@](N)(Cc1ccc(O)c(O)c1)C(=O)O`: the AC50 is 0.696 µM (active). For `CCNc1ccccc1`, the outcome was inactive. Take `CCC(C)(C)C(=O)O[C@H]1C[C@@H](C)C=C2C=C[C@H](C)[C@H](CC[C@@H]3C[C@@H](O)CC(=O)O3)[C@H]21`: the AC50 was 43.8 µM (active). Take `CC[C@H](C)C(=O)O[C@H]1C[C@@H](C)C=C2C=C[C@H](C)[C@H](CC[C@@H]3C[C@@H](O)CC(=O)O3)[C@H]21`: the AC50 is 40.3 µM (active) and 43.8 µM (active).

Turning to `CCCCCCc1ccc(O)cc1O`, the AC50 was 0.00854 µM (active). For the compound `CC(C)=CCCC(C)CCO` (stereo unspecified), the outcome was inactive. With `CN(C)c1ccc(Cc2ccc(N(C)C)cc2)cc1`, the AC50 was 12 µM (active). Consider `CN(C)c1ccc(N=NS(=O)(=O)O)cc1`, for which the AC50 was 21.7 µM (active). Regarding `NC(=O)NO`, the AC50 was 43.8 µM (active). Regarding `CC(C)=CCC/C(C)=C\CO`, the AC50 was 8.64 µM (active).

Values taken from PubChem BioAssay (EPA / NIEHS).
